# A number with no mark means an inactive call. Results filed as inconclusive are left out. Entries that show only a call come without a potency. The source made the active and inactive calls. Unless noted, the call rests on the fitted dose curve; in most records, active means well fitted curve in the direction sought with a large enough effect in the repeat runs; inconclusive means weak or mixed curves; inactive means no such curve, though single readings can be large; an effect the other way counts as inactive or inconclusive.
# Key:
# [1] = qHTS assay for small molecule agonists of the p53 signaling pathway (AID 651631; calls by dose curve; further: nearly all actives have a fitted effect of over 15% in size)
# In short: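 HCT-116 cells carrying a stable p53 response element–beta-lactamase reporter were plated, rested 5 h at 37 °C, then exposed to compound in DMSO for 16 h at 37 °C; reporter activity was read as FRET substrate fluorescence after 2 h at room temperature.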
# [2] = qHTS assay for small molecule agonists of the p53 signaling pathway - cell viability (AID 651633; calls by dose curve; further: series mostly up to about 83 µM; nearly all actives have a fitted effect of over 30% in size)
# In short: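 p53RE-bla cells, seeded at 4,000 per well and rested 5 h at 37 C/5% CO2, received compounds in DMSO for 16 h at 37 C. CellTiter-Glo was then added, and luminescence was read after 30 min at room temperature to gauge cytotoxicity.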
# [3] = qHTS assay for small molecules that induce genotoxicity in human embryonic kidney cells expressing luciferase-tagged ATAD5 - cell viability (AID 651634; calls by dose curve; further: nearly all actives have a fitted effect of over 25% in size)
# In short: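 Cytotoxicity counter-readout: after 15.5 hr compound treatment at 37C, live-cell protease activity in ATAD5-luciferase HEK293T cells measured by CellTiter-Fluor fluorescence, 30 min development at 37C.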
# [4] = qHTS assay for small molecule disruptors of the mitochondrial membrane potential - cell viability (AID 720634; calls by dose curve;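 further: human HepG2 liver cancer cells; series mostly up to about 83 µM; nearly all actives have a fitted effect of over 20% in size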)
# In short: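 Cytotoxicity was quantified from ATP content by CellTiter-Glo luminescence in the same wells as the MMP dye read-out. HepG2 (2,000 cells/well) were plated overnight and exposed to compounds for 1 hr at 37 C.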
# [5] = qHTS assay for small molecule disruptors of the mitochondrial membrane potential (AID 720635); further: potency means the concentration at half of the fitted maximal effect
# In short: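 HepG2 cells (2,000/well) attached overnight at 37C, then took compound for 1 hr at 37C, 5% CO2. Mito-MPS dye was added for 30 min; fluorescence was read at 490/535 nm (monomers) and 540/590 nm (aggregates).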
# [6] = qHTS assay to test for compound auto fluorescence at 590 nm (red) in HepG2 cells (AID 720674)
# In short: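 Intrinsic compound fluorescence in the red window (Ex/Em 540/590 nm) is measured in attached HepG2 cells exposed for 1 hr, DMSO vehicle as baseline, benchmarked to Rose Bengal sodium.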
# [7] = qHTS assay to test for compound auto fluorescence at 535 nm (green) in HepG2 cells (AID 720675)
# [8] = qHTS assay to test for compound auto fluorescence at 460 nm (blue) in HEK293 cells (AID 720678)
# In short: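 Triamterene serves as the blue fluorophore standard. Compound signal at 405/460 nm is read in HEK293 wells (2,000 cells, 10% dialyzed FBS) after overnight treatment at 37C.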
# [9] = qHTS assay to test for compound auto fluorescence at 590 nm (red) in HEK293 cells (AID 720679)
# In short: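 We plated HEK293 cells in 10% dialyzed FBS medium, let them adhere for 4-5 hr, then added 23 nL compound. Overnight at 37C and 5% CO2 preceded fluorescence measurement at 540/590nm.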
# [10] = qHTS assay to test for compound auto fluorescence at 535 nm (green) in HEK293 cells (AID 720680)
# [11] = qHTS assay to test for compound auto fluorescence at 535 nm (green) in HEK293 cell free culture (AID 720682)
# In short: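 Read-out: 485/535 nm fluorescence intensity, calibrated against fluorescein. Medium only (DMEM + 10% FBS, no cells); test compound or DMSO vehicle added by pintool before plate reading.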
# [12] = qHTS assay to test for compound auto fluorescence at 590 nm (red) in HEK293 cell free culture (AID 720683)
# In short: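 Tox21 10K library compounds were pinned into cell-free DMEM with 10% FBS and fluorescence was read at excitation 540 nm. Activity is expressed as Rose Bengal sodium equivalency.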
# [13] = qHTS assay to test for compound auto fluorescence at 590 nm (red) in HepG2 cell free culture (AID 720684)
# In short: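 Readout: intrinsic compound fluorescence at 590 nm emission after 540 nm excitation, scaled to Rose Bengal sodium. Matrix was cell-free MEM with 10% FBS; DMSO vehicle wells served as control.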
# [14] = qHTS assay to test for compound auto fluorescence at 460 nm (blue) in HepG2 cell free culture (AID 720685)
# In short: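 Cell-free plates of MEM plus 10% FBS received 23 nL compound or DMSO vehicle; blue-channel (405/460 nm) intensity scored against triamterene as reference fluorophore.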
# [15] = qHTS assay to test for compound auto fluorescence at 535 nm (green) in HepG2 cell free culture (AID 720686)
# [16] = qHTS assay to test for compound auto fluorescence at 460 nm (blue) in HepG2 cells (AID 720687)
# In short: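 Cells (2,000/well in MEM with 10% FBS) attached overnight at 37 C, then were exposed to compound or DMSO for 1 hr at 37 C, 5% CO2. Fluorescence read at Ex/Em 405/460 nm, expressed as triamterene-equivalent signal.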
# [17] = biological target: Glucocorticoid receptor (Homo sapiens) (UniProt P04150); test: qHTS assay to identify small molecule agonists of the glucocorticoid receptor (GR) signaling pathway (AID 720691; active means well fitted activation curve with a large enough effect in the signal ratio in the repeat runs, not every such curve was filed as active; the % refers to the signal ratio)
# Sequence of Glucocorticoid receptor (Homo sapiens) (P04150 whole entry, looked up): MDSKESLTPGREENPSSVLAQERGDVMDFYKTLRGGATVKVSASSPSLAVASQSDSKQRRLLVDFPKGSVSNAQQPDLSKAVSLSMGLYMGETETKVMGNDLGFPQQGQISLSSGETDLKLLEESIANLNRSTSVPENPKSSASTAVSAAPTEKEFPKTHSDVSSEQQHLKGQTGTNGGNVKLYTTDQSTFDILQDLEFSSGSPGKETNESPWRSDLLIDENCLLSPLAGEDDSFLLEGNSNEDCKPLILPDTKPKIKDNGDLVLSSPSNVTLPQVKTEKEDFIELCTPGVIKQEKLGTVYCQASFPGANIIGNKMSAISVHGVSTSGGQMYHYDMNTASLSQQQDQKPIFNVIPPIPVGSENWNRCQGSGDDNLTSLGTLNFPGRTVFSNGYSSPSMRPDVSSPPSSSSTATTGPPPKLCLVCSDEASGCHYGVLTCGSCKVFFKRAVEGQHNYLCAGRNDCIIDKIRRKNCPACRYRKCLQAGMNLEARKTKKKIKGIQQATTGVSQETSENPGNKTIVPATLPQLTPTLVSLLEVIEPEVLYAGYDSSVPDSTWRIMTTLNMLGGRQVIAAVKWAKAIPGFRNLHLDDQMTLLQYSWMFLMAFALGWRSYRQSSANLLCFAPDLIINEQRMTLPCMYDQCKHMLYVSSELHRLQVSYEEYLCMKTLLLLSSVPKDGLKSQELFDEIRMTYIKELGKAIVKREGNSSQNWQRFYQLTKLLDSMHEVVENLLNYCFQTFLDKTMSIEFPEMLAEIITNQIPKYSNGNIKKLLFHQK
# In short: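 Agonist-mode qHTS in HeLa cells stably expressing a glucocorticoid-response-element beta-lactamase reporter. Fluorescence intensity read with FRET substrate (2 h, room temperature) after 18 h compound treatment at 37 C.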
# [18] = biological target: Glucocorticoid receptor (Homo sapiens) (UniProt P04150); test: qHTS assay to identify small molecule antagonists of the glucocorticoid receptor (GR) signaling pathway (AID 720692; active means well fitted inhibition curve with a large enough effect in the signal ratio in the repeat runs, not every such curve was filed as active; the % refers to the signal ratio; further: potency means the concentration at half of the fitted maximal effect)
# In short: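 Inhibition of dexamethasone-driven (5 nM final) beta-lactamase expression was measured in GRE-reporter HeLa cells over 18 h at 37C. Fluorescence was read after 2 h with the B/G FRET substrate at room temperature.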
# [19] = qHTS assay for small molecules that induce genotoxicity in human embryonic kidney cells expressing luciferase-tagged ATAD5 (AID 651632); further: nearly all actives have a fitted effect of over 15% in size
# In short: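 A rise in luciferase signal from ATAD5-tagged HEK293T cells marks genetic stress. Cells were exposed to compounds for 16 hr at 37C, 5% CO2, then luciferase was quantified after a 30 min room-temperature incubation with Amplite.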
# [20] = qHTS assay to test for compound auto fluorescence at 460 nm (blue) in HEK293 cell free culture (AID 720681)
# In short: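 Test compounds were pinned into cell-free culture medium (DMEM with 10% FBS) and fluorescence was read directly at Ex/Em 405/460 nm. Signals were expressed as fluorescence equivalents of triamterene, with DMSO vehicle as control.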
SMILES,Potency [1],Potency [2],Potency [3],outcome [4],Potency [5],outcome [6],outcome [7],Potency [8],outcome [9],outcome [10],outcome [11],outcome [12],outcome [13],Potency [14],outcome [15],Potency [16],Potency [17],Potency [18],Potency [19],Potency [20]
Cc1ccc(NC(=O)N(C)C)cc1NC(=O)N(C)C,inactive,inactive,inactive,inactive,inactive,inactive,inactive,inactive,inactive,inactive,inactive,inactive,inactive,inactive,inactive,inactive,inactive,inactive,–,–
O=P(O)(O)Oc1ccccc1,inactive,inactive,–,inactive,–,inactive,inactive,inactive,inactive,inactive,inactive,inactive,inactive,inactive,–,inactive,inactive,inactive,inactive,–
O=C(O)CCS,inactive,inactive,inactive,–,–,–,inactive,inactive,inactive,inactive,inactive,–,inactive,inactive,inactive,inactive,–,–,inactive,inactive
O=C1OC[C@H](Cc2cccc(O)c2)[C@H]1Cc1cccc(O)c1,inactive,inactive,–,inactive,8.24 µM (active),inactive,inactive,–,inactive,inactive,inactive,inactive,inactive,inactive,inactive,inactive,inactive,–,inactive,inactive
COc1ccc(-n2nc(C(F)F)cc2-c2ccc(S(C)=O)cc2)cc1 (configuration not stated),inactive,–,inactive,inactive,inactive,inactive,inactive,inactive,inactive,inactive,inactive,inactive,inactive,inactive,inactive,inactive,inactive,inactive,inactive,inactive
C[C@@H]1[C@H](O)[C@@H](C)/C=C/C=C\C=C\C=C\C=C\C=C\C=C\[C@H](O[C@@H]2O[C@H](C)[C@@H](O)[C@H](N)[C@@H]2O)C[C@@H]2O[C@](O)(C[C@@H](O)C[C@@H](O)[C@H](O)CC[C@@H](O)C[C@@H](O)CC(=O)O[C@H]1C)C[C@H](O)[C@H]2C(=O)O (stereo in doubt),inactive,inactive,–,inactive,–,inactive,inactive,inactive,inactive,inactive,inactive,inactive,inactive,inactive,inactive,inactive,inactive,49 µM (active),inactive,inactive
C1CCCCC1,inactive,inactive,inactive,inactive,inactive,inactive,inactive,inactive,inactive,–,inactive,–,inactive,inactive,–,inactive,inactive,–,–,inactive

# Source: PubChem BioAssay (Tox21)
